Active and inactive are the calls of the source. The rule behind the calls is not given here.

The target of this assay is Protein kinase 7 (PK7), Plasmodium falciparum 3D7 (PF3D7_0213400) (UniProt Q7YTF7). The assay is described as follows: inhibition of Plasmodium PK7 catalytic activity – biochemical, TCAMS antimalarial set, Kinase-Glo luminescence (AID 1159587). Conditions: recombinant PfPK7, Kinase-Glo ATP depletion luminescence. (In Kinase-Glo more light means more ATP remaining.)
Protein kinase 7 (PK7), Plasmodium falciparum 3D7 (PF3D7_0213400), sequence (Q7YTF7 1-343): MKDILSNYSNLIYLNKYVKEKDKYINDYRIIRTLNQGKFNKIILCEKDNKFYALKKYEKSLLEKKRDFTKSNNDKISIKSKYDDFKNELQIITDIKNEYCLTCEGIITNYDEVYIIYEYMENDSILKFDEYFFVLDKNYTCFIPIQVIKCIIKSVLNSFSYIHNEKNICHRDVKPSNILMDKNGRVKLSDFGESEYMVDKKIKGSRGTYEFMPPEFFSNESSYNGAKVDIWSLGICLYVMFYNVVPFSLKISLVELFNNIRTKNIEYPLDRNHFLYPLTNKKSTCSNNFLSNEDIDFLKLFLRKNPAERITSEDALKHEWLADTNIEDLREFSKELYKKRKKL
`OC(CNc1ccnc(Nc2cccc(Cl)c2)n1)c1cccc(C(F)(F)F)c1` (stereo not given): the outcome was inactive.

Take `CC1CN(Cc2cccc(-c3ccc(-c4nc5ccc(F)cc5[nH]4)cc3)c2)CC(C)O1` (stereo not given): the outcome was inactive.

On to `COc1cc(F)c2ncc(Cl)c([C@H](O)CN3CCC(NCc4cc5c(cn4)OCCO5)CC3)c2c1`, for which the result was inactive.

`COc1ccc2nc(C)cc(NN=Cc3ccccc3Cl)c2c1`: the outcome was inactive.

Take `Cn1nccc1C(=O)NCCNCc1ccc(-c2ccc(-c3nc4ccc(C(F)(F)F)cc4[nH]3)cc2)cc1`: the result was inactive.

As for `COc1ccccc1C1CCN(C2CCC(NC(=O)/C=C/c3cc(F)cc(F)c3)CC2)CC1` (stereo not given), the outcome was inactive.

In the case of `CN(C)CCCOc1ccc(CCCCc2ccc(Cl)cc2C(=O)c2ccccc2)cc1`, the result was inactive.

With `O=C(C=Cc1ccc(C(=O)Nc2ccc(C3=NCCN3)cc2)cc1)Nc1ccc(C2=NCCN2)cc1`, the outcome was inactive.

As to `Cc1ccc2nc(C)cc(NC(=O)Nc3ccc(N(C)C)cc3)c2c1`, the outcome was inactive.

Take `CC(C)c1ccc(CN2CCCCC(NC(=O)c3cc(-c4ccccc4Cl)cs3)C2)cc1` (stereo not given): the result was inactive.

Regarding `CCNc1cc(C(=O)N[C@@H](Cc2ccccc2)[C@H](O)CNCCc2ccccc2)cc(N2CCCC2=O)c1`, the outcome was inactive.

In the case of `COc1cc(C(F)(F)F)c2cc(CNCCCNc3nc4ccccc4[nH]3)[nH]c2c1`, the outcome was inactive.

With `FC(F)(F)c1cccc(CNCCCCCNCc2ccc(Cl)cc2)c1`, the outcome was inactive.

Regarding `CC(=O)Nc1ccc(CN2Cc3ccc(NC(=O)Nc4ccc(Oc5ccccc5)cc4)cc3C2)s1`, the result was inactive.

`COCc1cccc(-c2cc(-c3ccc(S(C)(=O)=O)cc3)cnc2N)c1`: the outcome was inactive.

`CCCCCCCCNc1c2ccc(Cl)cc2nc2ccc(OC)cc12`: the outcome was inactive.

Turning to `Oc1ccc(Cl)cc1CN1CCCC(COC(c2ccc(F)cc2)c2ccc(F)cc2)C1` (stereo not given), the result was inactive.

With `CN1CCN(Cc2ccc(-c3cc4nccc(Nc5ccc(Oc6ccccc6)cc5)c4cc3Cl)o2)CC1`, the outcome was inactive.

For the molecule `O=C(NCC1CCN(Cc2ccc(F)cc2)C1)c1cc(-c2cccc(C(F)(F)F)c2)cs1` (stereo not given), the outcome was inactive.

As to `Cn1ccnc1S(=O)(=O)CCNCc1ccc(-c2ccc3ncnc(Nc4ccc(OCc5cccc(F)c5)c(Cl)c4)c3c2)o1`, the result was inactive.

With `CCC(CC(NCCCCNC(=O)c1ccc(NC(=O)c2ccc(Cl)cc2)cc1)c1ccccc1)c1ccccc1OC` (stereo not given), the outcome was inactive.

Regarding `N#CC(c1ccc(Br)cc1)c1ccc2c(C(F)(F)F)cc(C(F)(F)F)nc2n1` (stereo not given), the outcome was inactive.

On to `O=C(CCCCCNC(=O)c1ccc(O)c(-c2ccc(Cl)c(Cl)c2)c1)NCCN1CCCCC1`, for which the result was inactive.

On to `COc1ccc(NC(=O)N2CCN(CCCCCNC(=O)/C=C/c3ccc(C(F)(F)F)cc3)CC2)cc1Cl`, for which the outcome was inactive.

For the molecule `O=C(Nc1ccc(Cn2ncc(N3CCCNCC3)c(Cl)c2=O)cc1)Nc1ccc(-c2ccccc2)cc1`, the result was inactive.

Turning to `O=C(NCCc1ccc(Cl)c(Cl)c1)c1ccc(CNC(=O)c2ccc(O)c(-c3ccc(Cl)c(Cl)c3)c2)cc1`, the outcome was inactive.

`CC(=O)N1N=C(c2ccc(Cl)cc2)Sc2c1nc(C1CCCCC1)n2C(C)=O`: the outcome was inactive.

On to `CN1CCCN(Cc2ccc(-c3cccc(NC(=O)c4ccc(F)cc4)c3)cc2)CC1`, for which the result was inactive.

On to `NC(=O)COc1cccc2c1CCN(CCN1CCC(NC(=O)c3ccc(-c4ccc(Cl)cc4)cc3)CC1)C2`, for which the result was inactive.

With `C=C[C@H]1CN(CCCCCCC)CC[C@H]1CCN(C)c1ccnc2ccc(OC)cc12`, the result was inactive.

On to `CC(C)(C)CN1C(=O)C(c2ccccc2)(c2ccccc2)N=C1N`, for which the result was inactive.

Take `CN(C)CCOc1cc(NC(=O)Nc2ccc(-c3ccncc3)c(C(F)(F)F)c2)ccc1Cl`: the result was inactive.

Take `Cc1cc(NCCC(=O)NCCc2ccccc2)nc(NCCc2ccc(F)cc2)n1`: the result was inactive.

`C[C@H](Cc1ccc(C[C@@H](C)NCC(O)c2cc(Cl)c(N)c(Cl)c2)cc1)NCC(O)c1cc(Cl)c(N)c(Cl)c1` (stereo not given in full): the outcome was inactive.

As for `FC(F)(F)c1ccc2nccc(NN=Cc3ccc(Cl)cc3)c2c1`, the outcome was inactive.

In the case of `Cc1cc(N[C@@H](Cc2ccccc2)C(=O)NC2CCCC2)nc(NCCc2cccs2)n1`, the outcome was inactive.

Turning to `N#Cc1cccc(NC(=O)Nc2ccc(CC(=O)N3CCc4cc(Cl)c(N5CCN(C/C=C/c6ccccc6)CC5)cc43)cc2)c1`, the outcome was inactive.

In the case of `O=C(Nc1ccc(CN2CCN(S(=O)(=O)c3ccc(Cl)s3)CC2)cc1)c1cccs1`, the outcome was inactive.

For the molecule `CC(CCCCC(=O)Nc1ccc(C(F)(F)F)cc1)NCC(O)c1cccc(Cl)c1` (stereo not given), the outcome was inactive.

Consider `COc1ccc(NC(=O)c2cc(-c3ccc(NC(C)=O)cc3)cnc2N)cc1`, for which the result was inactive.

For the origin of these results see PubChem BioAssay.
